# G9a block = G9a (human) methyltransferase inhibition; Potency, µM (doses to about 102 µM), for inactives: at the top dose activity, negative = inhibition, hits mostly inhibitors; actives 8.8% (n = 350,000); Q96KQ7; G9a H3K9 monomethylation, AlphaScreen, 2 h; also: % is scaled to controls: 0 for no effect and ±100 for the full control effect; nearly all actives have a fitted effect of over 75% in size
#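 Signal arises when biotinylated H3K9 peptide, once monomethylated, bridges streptavidin donor and antibody-captured acceptor beads. Enzyme at 20 nM was preincubated 15 min with test compounds; peptide 500 nM and SAM 20 uM then reacted for 2 h.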
# HP1b chromo inh = HP1-beta chromodomain-methylated histone interaction inhibition | AlphaScreen HP1-beta / biotin-H3K9me3 peptide binding | Potency, µM (top dose mostly 114 µM), inactives show top-dose activity change, negative = inhibition, most hits filed as inhibitors | actives 0.56% (n = 390,000); also: nearly all actives have a fitted effect of over 70% in size
#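 Compound inhibition of the preformed complex between 50 nM HP1-beta and 50 nM biotinylated H3K9me3 peptide was read by AlphaScreen. Buffer was PBS pH 7.4 with 0.01% Tween-20. Incubations ran 30 min at room temperature, with 10 ug/mL donor/acceptor beads.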
# Sfp inh = inhibitors of Bacillus subtilis Sfp phosphopantetheinyl transferase; Q9F4F7; Biochemical Sfp PPTase activity, qHTS; Potency, µM, for the others: largest response in the series, negative = inhibition, actives largely listed as inhibitors; actives 3.5% (n = 310,000); AID 1490;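 also: the enzyme is Sfp with the accession as filed and its product quenches rhodamine fluorescence; 0% = enzyme reaction without inhibitor and -100% = no enzyme wells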
#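 Compounds were incubated with enzyme (final 15 nM) for 15 min at room temperature before substrate addition started the reaction. Fluorescence at 525 nm excitation, 598 nm emission was recorded immediately and after 30 minutes.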
# BAZ2B block = inhibitors of human BAZ2B bromodomain; AlphaScreen BAZ2B-H3K14Ac peptide displacement; Potency, µM (titrated, usually from 114 µM), for the others: at the highest dose activity change, negative = inhibition, most hits filed as inhibitors; actives 4.4% (n = 360,000); AID 504333; also: % is scaled to controls: 0 for no effect and ±100 for the full control effect; nearly all actives have a fitted effect of over 60% in size
#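 AlphaScreen luminescence quantifies BAZ2B engagement of H3K14Ac peptide; the protein and biotinylated peptide are both at 50 nM final, buffer PBS pH 7.4 with 0.01% Tween-20, all steps at room temperature.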
# JMJD2A Tudor = blocks the human JMJD2A Tudor domain. O75164. AlphaScreen JMJD2A-Tudor / H3K4me3 peptide binding. Potency, µM (top dose mostly 114 µM), without a hit: at the top dose activity change, negative = inhibition, actives largely listed as inhibitors. actives 4.4% (n = 390,000); also: % is scaled to controls: 0 for no effect and ±100 for the full control effect; nearly all actives have a fitted effect of over 50% in size
# Active calls of the source: *; u = inconclusive; x = not tested or not shown; ! = a repeat was not active; [ ] = another dose, or the depositor's remark. Compounds with a hit are over-represented: about 12% of the library has one in this group of screens. Calls follow the shape of the dose curve; as a rule, active = well fitted curve in the direction sought with a large enough effect; inconclusive = small, poorly fitted or top-dose-only effect, or another doubt; inactive = no such curve, though single readings can be large; an effect the other way counts as inactive or inconclusive. Potency is read from the fitted curve at half-maximal effect.
SMILES,G9a block,HP1b chromo inh,Sfp inh,BAZ2B block,JMJD2A Tudor
COc1ccc(NC(=O)Cn2c(=O)n(Cc3ccco3)c(=O)c3sc4ccccc4c32)cc1Cl,-4%[59 µM],14%,x,-9%,-19%
CC(=O)Nc1ccc(C2=NNC(=NCC3CCCO3)SC2)cc1 (configuration not stated),14µM*,8%,40µM*,1%,-26%
CCCOc1cccc(-c2nn(-c3ccccc3)cc2/C=C(\C#N)C(=O)NCCCn2ccnc2)c1,-9%[59 µM],u,-20%,u,45µM*
COc1ccc(S(=O)(=O)N(CC(=O)NCc2ccc(C)cc2)c2ccc(Cl)cc2)cc1,-4%[59 µM],42%,x,-1%,0%
Nc1nc(Cl)nc2c1ncn2[C@@H]1O[C@H](COP(=O)(O)OP(=O)(O)OP(=O)(O)O)[C@H](O)[C@H]1O,16%[12.7 µM],x,x,x,x
O=C(CN1C(=O)CCc2cc(S(=O)(=O)N3CCOCC3)ccc21)NCc1ccccc1Cl,-3%[12.7 µM],31%,x,-2%,3%
COc1cc(OC)cc(-c2nnc(Sc3ccc(C=O)cc3[N+](=O)[O-])o2)c1,25µM*,x,1%,u,x
CC1=NOC(=O)/C1=C\c1ccc(-c2ccc(Cl)cc2Cl)o1,8.9µM*,-17%,45µM*,u,u
O=C(Nc1nnc(COc2ccc(F)cc2)s1)c1cccs1,26%[59 µM],21%,1%,-6%,-10%
O=[N+]([O-])c1c(NCCO)cc(N2CCC3(CC2)OCCO3)c2nonc12,0%,13%,-16%,-5%,-15%
COc1cc(/C=C/c2ccc3c([N+](=O)[O-])cccc3n2)ccc1OCC(=O)O,7%[12.7 µM],45%,17%,u,u
O=C(NCc1ccc(Cl)cc1)c1ccc2oc(=O)n(Cc3ccccc3)c2c1,29%[59 µM],43%,x,-7%,-11%
COc1ccc(C=NN=C2c3ccccc3-c3ccccc32)cc1OC,x,u,x,x,13µM*
Cc1ccc(NC(=O)CN2C(=O)CNC2=O)cc1,-4%,17%,8%,u,-3%
c1ccc(OCCN2CCOCC2)cc1,-29%[2.33 µM],u,-11%,35µM*,20µM*
COc1ccc(/C=C2\SC(=NCc3ccccc3)N(Cc3ccccc3)C2=O)cc1OC,17%[59 µM],48%,-7%,9%,2%
c1ccc(-c2cccc(N3CC[C@@]4(CCCNC4)C3)c2)cc1,-40%[12.7 µM],x,-26%,x,x
O=C(COC(=O)CC1CCCC1)Nc1cc2c(cc1Cl)C(=O)c1ccccc1C2=O,u,-26%,15%,56µM*,56µM*
Cc1ccc(OCC(=O)Oc2cccc(C)c2C)cc1,-3%[0.501 µM],215%,0%,108%,171%
Cc1ccc(C)c(OCCCCCn2ccnc2)c1,u,1%,-10%,u,u
Cc1cc(C)c(C(N)=O)c(SCC(=O)c2cc(C)n(-c3cc(C)on3)c2C)n1,x,10%,x,x,2%
Cc1cccc(C)c1-n1cccc1/C=C1\SC(=S)N(c2cccc(C(=O)O)c2)C1=O,u,u,40µM*,50µM*,u
O=C1C2C3C=CC(C2C(=O)N1c1ccccc1O)C1C2C(=O)N(c4ccccc4O)C(=O)C2C31 (configuration not stated),-8%,37%,18%,-11%,-21%
COc1ccc(CCNCC(=O)Nc2ccc(C)c(S(=O)(=O)N(C)C)c2)cc1,14µM*,u,-13%,50µM*,0.79µM*
O=C(C1CCN(c2ncnc3c2nc2n3CCCCC2)CC1)N1CCN(c2cccc(Cl)c2)CC1,11%,38%,-2%,32µM*,u
SMILES,G9a block,HP1b chromo inh,Sfp inh,BAZ2B block,JMJD2A Tudor
Cc1ccc(C)c(NC(=O)Cn2c(=O)n(CC3CCCO3)c(=O)c3ccccc32)c1 (configuration not stated),25%[59 µM],59%,x,36%,1%
CCC1CCCCN1CCCNC(=O)c1cc2c(Cl)nc3ccc(C)cc3c2s1 (configuration not stated),-28%[59 µM],9%,x,-27%,-26%
COc1ccc(CCNCC(O)COc2cccc(C(C)=O)c2)cc1OC (configuration not stated),4%,u,-31%,71µM*,25µM*
Cc1cc(Cl)ccc1NC(=O)CS(=O)(=O)c1cccc2nsnc12,8%[59 µM],10%[57 µM],x,-6%,u
Cc1ccc(C)c(N=Cc2cc3c(cc2[N+](=O)[O-])OCO3)c1,u,45µM*,u,20µM*,50µM*
c1ccc(COc2ccc(CNCc3cccs3)cc2)cc1,14%,50%,56µM*,44%,17%
O=C(O)c1ccc2ncsc2c1,u,-23%,3%,20µM*,20µM*
Cc1ccc2nc(-c3ccc(NC(=O)CNC4CC4)cc3)sc2c1,7.1µM*,-20%,-30%,45µM*,u
COc1cc(C2C(C(C)=O)=C(O)C(=O)N2CCc2c[nH]c3ccccc23)ccc1O (configuration not stated),50µM*,-8%,-5%,u,100µM*
O=S(=O)(c1ccccc1)N1CCC[C@@]2(CCN(c3ccccc3)C2)C1,-25%[12.7 µM],x,1%,x,x
C/C(=N\Nc1ccc(F)cc1F)c1ccc(Br)s1,8.9µM*,u,5%,-2%,-15%
Cc1ccc(-c2nc(S(=O)(=O)c3ccccc3)c(SCC(=O)NCC3CCCO3)o2)cc1 (configuration not stated),35µM*,7%,-9%,-3%,-13%
Cc1c([S+](=O)([O-])N2CCN([S+](=O)([O-])c3c(F)cccc3F)CC2)sc2ccc(Cl)cc12,x,x,x,x,-18%
COc1ccc(N2Cc3cccc(C(=O)O)c3C2=O)cc1,32µM*,u,6%,20µM*,45µM*!
O=C(N/N=C/c1cccs1)c1ccccn1,6.3µM*,16%,50µM*,u,-14%
COc1ccc(N2CCN(C(=O)CCNS(=O)(=O)c3ccccc3)CC2)cc1,x,-13%,21%,-10%,u
O=C(c1cc(-c2cccnc2)nc2ccccc12)N1CCN(S(=O)(=O)c2cccs2)CC1,0%[2.33 µM],52%,x,0%,-9%
Cc1cc2c(s1)c1cnn(Cc3ccc(C(=O)O)cc3)c(=O)c1n2C,x,x,x,x,-5%
Cc1cc(Cl)c(OCCn2ccnc2)c(Br)c1,x,u,u,u,18µM*
CC(C)c1ccc2occ(CC(=O)Nc3ccccc3Cl)c2c1,49%[59 µM],122%,x,45%,139%
O=C(O)c1ccc2c(c1)CC(c1ccccc1)OC2=O (configuration not stated),u,29%,13%,4%,-9%
Clc1ccc2nc(-c3ccccn3)c(Nc3ccc4c(c3)OCO4)n2c1,18%,u,-3%,2.8µM*,2.2µM*
